{"source": "PubChem BioAssay (NCATS)", "note": "Results filed as inconclusive are left out. A number with no mark means an inactive call. The call rests on the fitted dose curve; in most records, active means well fitted inhibition curve with a large enough effect; inconclusive means small, poorly fitted or top-dose-only effect; inactive means flat fitted curve, though single readings scatter. On the % scale 0 is the no-effect control and ±100 the full control effect.", "data": [{"biological_target": "Calcium and integrin-binding protein 1 (Homo sapiens) (UniProt Q99828)", "sequence (Q99828 whole entry, looked up)": "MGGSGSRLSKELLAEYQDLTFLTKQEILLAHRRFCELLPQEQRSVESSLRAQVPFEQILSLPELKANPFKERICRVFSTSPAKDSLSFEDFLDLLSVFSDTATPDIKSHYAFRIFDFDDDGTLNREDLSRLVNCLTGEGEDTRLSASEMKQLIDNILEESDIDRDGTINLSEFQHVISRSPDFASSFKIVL", "assay": "Primary qHTS for Identification of Calcium Integrin Binding Protein 1 (CIB1) Competitor (AID 1508620);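 further: GST tagged CIB1 binding a fluorescein labelled alphaIIb integrin peptide tracer; top concentration of the series differs between compounds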", "settings": "CIB1-GST / FITC-alphaIIb peptide fluorescence polarization; series mostly up to 114 µM; activity change, negative = inhibition: at the top concentration", "procedure,_shortened": "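CIB1-GST (1 uM final) and compound incubated 15 min at room temperature before adding FITC-alphaIIb peptide tracer (100 nM final). Competition for binding read by fluorescence polarization (ex 480, em 540) after another 15 min at room temperature.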", "units": {"activity change, negative = inhibition": "%"}, "values": [{"molecule": "COc1ccccc1CNc1ccc(S(=O)(=O)Nc2nccs2)cc1", "activity change, negative = inhibition": 10.1}, {"molecule": "Cc1ccc(CCCn2c(CCNC(=O)C3CCCCC3)nc3ccccc32)cc1", "activity change, negative = inhibition": -0.956}, {"molecule": "Cc1ccc(OCCn2c(CCNC(=O)c3cc(N)ccc3N)nc3ccccc32)cc1", "activity change, negative = inhibition": 2.35}, {"molecule": "O=C(O)c1cccc(S(=O)(=O)N2CCN(S(=O)(=O)c3ccc4c(c3)OCCO4)CC2)c1", "activity change, negative = inhibition": 0.617}, {"molecule": "CC(=O)Nc1ccc(S(=O)(=O)N2CCN(S(=O)(=O)c3c(F)cccc3F)CC2)cc1", "activity change, negative = inhibition": -11.8}, {"molecule": "COc1ccc(CSc2nc3ncc(Br)cc3[nH]2)cc1F", "activity change, negative = inhibition": 1.74}]}]}
